{"source": "PubChem BioAssay (NCATS)", "note": "Inconclusive results are not listed. A call without a number means that no potency is given here. Activity calls are given as the source filed them. The call rests on the fitted dose curve; in most records, active means well fitted inhibition curve with a large enough effect; inconclusive means small, poorly fitted or top-dose-only effect; inactive means flat fitted curve, though single readings scatter."}
{"molecular_target": "Voltage-gated inwardly rectifying potassium channel KCNH2 (Homo sapiens) (UniProt Q12809)", "sequence (Q12809 whole entry, looked up)": "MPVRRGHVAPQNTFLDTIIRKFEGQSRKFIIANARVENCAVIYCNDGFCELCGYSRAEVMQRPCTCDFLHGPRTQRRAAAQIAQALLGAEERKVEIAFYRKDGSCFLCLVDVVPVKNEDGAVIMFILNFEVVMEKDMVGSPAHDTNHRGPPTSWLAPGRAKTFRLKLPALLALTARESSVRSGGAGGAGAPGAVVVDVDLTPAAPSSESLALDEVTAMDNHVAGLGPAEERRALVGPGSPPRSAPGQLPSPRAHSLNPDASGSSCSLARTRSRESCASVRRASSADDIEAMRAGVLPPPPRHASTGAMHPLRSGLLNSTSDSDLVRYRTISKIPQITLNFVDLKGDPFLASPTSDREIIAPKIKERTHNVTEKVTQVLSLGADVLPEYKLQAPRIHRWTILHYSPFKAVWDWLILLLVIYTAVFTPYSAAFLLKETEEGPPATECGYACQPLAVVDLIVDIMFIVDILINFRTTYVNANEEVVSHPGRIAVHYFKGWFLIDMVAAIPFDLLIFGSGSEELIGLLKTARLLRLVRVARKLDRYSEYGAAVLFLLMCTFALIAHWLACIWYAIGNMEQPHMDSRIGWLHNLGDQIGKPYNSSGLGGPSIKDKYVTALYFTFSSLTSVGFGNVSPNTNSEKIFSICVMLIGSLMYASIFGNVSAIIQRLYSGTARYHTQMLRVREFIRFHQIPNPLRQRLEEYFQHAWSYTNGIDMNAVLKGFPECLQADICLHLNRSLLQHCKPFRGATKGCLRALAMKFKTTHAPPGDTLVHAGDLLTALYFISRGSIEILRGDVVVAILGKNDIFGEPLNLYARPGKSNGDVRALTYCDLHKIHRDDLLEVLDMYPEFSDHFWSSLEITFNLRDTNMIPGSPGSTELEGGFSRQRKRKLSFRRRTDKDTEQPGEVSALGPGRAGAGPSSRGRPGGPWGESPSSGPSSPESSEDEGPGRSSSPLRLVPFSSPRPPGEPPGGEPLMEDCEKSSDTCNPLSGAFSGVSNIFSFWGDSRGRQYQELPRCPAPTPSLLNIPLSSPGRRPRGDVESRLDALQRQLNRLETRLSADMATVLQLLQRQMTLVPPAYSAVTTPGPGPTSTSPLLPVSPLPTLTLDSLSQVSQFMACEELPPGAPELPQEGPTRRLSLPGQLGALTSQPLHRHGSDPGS", "test": "qHTS Assay for Small Molecule Inhibitors of the Human hERG Channel Activity (AID 588834);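 further: top concentration of the series differs between compounds; lower thallium flux fluorescence means stronger hERG block; nearly all actives have a fitted effect of over 50% in size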", "details": "U2OS BacMam hERG, FluxOR thallium flux fluorescence; series mostly up to 46.1 µM", "in_short": "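Measured: FluxOR fluorescence after thallium stimulation in U2OS cells transduced with hERG by baculovirus. Compounds pre-incubated around 10 min; medium Opti-MEM with 2% FCS. AC50 from Hill equation.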"}
{"smiles": "c1ccc2c(c1)sc1ccccc12", "Potency": "inactive"}
{"smiles": "Clc1ccc2c(c1)C(c1ccccc1)=NCc1nncn1-2", "Potency": "inactive"}
{"smiles": "C[C@]12CC[C@@H]3c4ccc(OC(=O)N(CCCl)CCCl)cc4CC[C@H]3[C@@H]1CC[C@@H]2O", "Potency": "inactive"}
{"molecular_target": "Luciferin 4-monooxygenase (Photinus pyralis) (UniProt P08659)", "sequence (P08659 whole entry, looked up)": "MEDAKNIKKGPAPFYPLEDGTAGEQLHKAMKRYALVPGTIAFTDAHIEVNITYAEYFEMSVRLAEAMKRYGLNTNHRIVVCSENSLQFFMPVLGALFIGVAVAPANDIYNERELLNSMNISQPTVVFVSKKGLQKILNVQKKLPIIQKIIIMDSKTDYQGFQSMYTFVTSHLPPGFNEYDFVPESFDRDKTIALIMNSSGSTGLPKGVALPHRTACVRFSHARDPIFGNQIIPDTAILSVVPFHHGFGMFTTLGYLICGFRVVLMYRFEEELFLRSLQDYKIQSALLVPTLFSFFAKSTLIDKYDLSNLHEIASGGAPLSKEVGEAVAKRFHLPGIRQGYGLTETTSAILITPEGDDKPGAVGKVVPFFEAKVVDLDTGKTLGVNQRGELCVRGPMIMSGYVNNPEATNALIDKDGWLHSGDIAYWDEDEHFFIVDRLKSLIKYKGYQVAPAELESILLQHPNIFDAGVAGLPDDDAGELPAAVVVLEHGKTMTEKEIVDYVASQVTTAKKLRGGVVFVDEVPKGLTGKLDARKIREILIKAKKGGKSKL", "test": "Biochemical firefly luciferase enzyme assay for NPC (AID 624030);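 further: purified P. pyralis luciferase at 10 nM with luciferin and ATP substrate; nearly all actives have a fitted effect of over 70% in size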", "details": "purified P. pyralis luciferase, luminescence, 5 min; series mostly up to 58.6 µM", "in_short": "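Direct inhibition of firefly luciferase enzyme (10 nM final, 50 mM Tris Acetate) assessed by luminescence within 5 minutes. Percent activity scaled between DMSO and PTC124 positive control, with concentration-effect curves classified by fit quality and response.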"}
{"smiles": "CCN[C@@H](C)Cc1ccccc1", "Potency": "inactive"}
{"smiles": "CCN(CC)C(=O)[C@@H]1C=C2c3cccc4[nH]cc(c34)C[C@H]2N(C)C1", "Potency": "inactive"}
{"smiles": "C[C@]12CC[C@@H]3c4ccc(OC(=O)N(CCCl)CCCl)cc4CC[C@H]3[C@@H]1CC[C@@H]2OP(=O)(O)O", "Potency": "inactive"}
{"smiles": "CC(C)(C)c1ccc(O)cc1", "Potency": "inactive"}
{"smiles": "COc1cc(CCN)cc(OC)c1OC", "Potency": "inactive"}
{"smiles": "c1ccc(CN2CCNCC2)cc1", "Potency": "inactive"}
{"smiles": "CN1C(=O)COc2c(C(=O)NC3CN4CCC3CC4)cc(Cl)cc21", "note": "(stereo unspecified)", "Potency": "inactive"}
{"smiles": "Clc1cccc(SC2CCNCC2)n1", "Potency": "inactive"}
{"smiles": "Cc1ncsc1CCCl", "Potency": "inactive"}
{"smiles": "CCCN(CCC)C(=O)Cc1c(-c2ccc(Cl)cc2)nc2ccc(Cl)cn12", "Potency": "inactive"}
{"smiles": "CC(Cc1ccccc1)NCCn1cnc2c1c(=O)n(C)c(=O)n2C", "note": "(stereo unspecified)", "Potency": "inactive"}
{"smiles": "CCN[C@@H](C)Cc1cccc(C(F)(F)F)c1", "Potency": "inactive"}
{"smiles": "COC(=O)C(Cl)C(=O)OC", "Potency": "inactive"}
{"smiles": "CN(C)CCc1c[nH]c2cccc(OP(=O)(O)O)c12", "Potency": "inactive"}
{"smiles": "C[C@]12CCC(=O)C=C1CC[C@@H]1[C@H]3CC[C@](C)(O)[C@@]3(C)CC[C@@H]12", "Potency": "inactive"}
{"smiles": "Clc1ccc2c(c1)C(c1ccccc1)=NCc1nncn1-2", "Potency": "inactive"}
{"smiles": "O=C1Nc2ccc(Cl)cc2C(c2ccccc2)=NC1O", "note": "(stereo unspecified)", "Potency": "inactive"}
{"smiles": "C[C@H](N)C(=O)c1ccccc1", "Potency": "inactive"}
